Survival data for 89 molecules are collected here from PubChem BioAssay AID463173 (ICCB-Longwood Screening Facility, Harvard Medical School, 2010).

The structures appear in SMILES notation. About 1,700 (3.3%) of roughly 52,000 compounds were called active. Shown is part of a subset that was picked to be rich in actives. Unmarked numbers belong to inactive results. Rule as the data show it: active = survival mostly below about 52% (no sharp cut-off); inactive = mostly above about 56%.

For the experiment, the system named is Wild type. Description: growth inhibition of S. aureus wild type versus tarO mutant, primary screen, teichoic acid synthesis inhibitors, RN4220, OD600 (AID 463173). The settings on record: S. aureus RN4220 wild type/DeltatarO growth, OD600, 18 h, hits give low values, screened at 18.75 µg/mL (by protocol).
Consider `O=C(Nc1ccccc1F)c1oc2ccccc2c1NC(=O)c1c(F)cccc1F`, for which the survival is 53%. Take `COc1ccc(C(=O)N2CCC(c3ccncc3)CC2)cc1OC`: the survival is -6% (active). On to `Cc1cc(C)c2c(-n3cccc3)c(C(=O)NCCc3ccc(Cl)cc3)sc2n1`, for which the survival is 118%. As to `CN(Cc1ccccc1)S(=O)(=O)c1ccc(F)c(C(=O)Nc2ccccc2C(F)(F)F)c1`, the survival was -6% (active).

With `CCN(CC)CCn1c(-c2ccccc2)csc1=Nc1ccccc1`, the survival is 45%.

In the case of `CCS(=O)(=O)c1oc(-c2ccc(F)cc2)nc1S(=O)(=O)c1ccccc1`, the survival was -1% (active). As for `CCC(CC)C(=O)Nc1cc(-c2cccc(C)c2)nn1-c1ccccc1`, the survival is 69%. For `CC1CCc2c(sc3nnn(Cc4ccccc4Cl)c(=O)c23)C1` (centres undefined), the survival was 16%. The value for `COc1ccc(-c2nnc(SCC(=O)Nc3cccc(C(F)(F)F)c3)nc2-c2ccc(OC)cc2)cc1` was 79%; that for `CCCc1ccc(OC(C)C(=O)Nc2sc3c(c2C(=O)OC)CCCCC3)cc1` (centres undefined) was -2% (active).

Consider `Cc1ccc(-c2nnn(CC(=O)N(CC(=O)NCCC(C)C)c3ccc(F)cc3)n2)cc1`, for which the survival was 84%. As to `CCS(=O)(=O)N1CC(=O)N(c2ccccc2C)C(C)(C(=O)NC2CCCCC2)C1` (centres undefined), the survival is 82%. `Cc1ccc(-c2noc(CCC(=O)N(C)c3ccccc3F)n2)cc1`: the survival was 4% (active). With `CC(=O)c1cc(-c2ccccc2)n(CCC(=O)Nc2ccc(C)cc2C)c1C`, the survival was 85%. For `COc1ccc(Cn2ccc3nc(C)c(C(=O)Nc4ccc(OC)cc4)cc3c2=O)cc1`, the survival is 85%.

Turning to `CC(=O)C1=C(c2cccc([N+](=O)[O-])c2)N(C(C)=O)n2c(nnc2-c2ccc(C)cc2)S1`, the survival is 85%.

For the molecule `Cn1nnc2c(N3CCN(c4ccc(F)cc4)CC3)ncnc21`, the survival was 80%. Take `CCc1ccccc1NC(=O)CSc1nnc(CC)c(CC)n1`: the survival was 74%. The result for `CCOC(=O)c1cccc(NC(=O)NCCc2c(C)nn(C)c2C)c1` reads 63%; that for `Cc1ccc(C(=O)Nc2cccc3cccnc23)cc1Cl`, 75%; that for `CCOc1ccc(C(=O)/C=C/c2cn(CC(O)CN3CCc4ccccc43)c3ccccc23)cc1` (centres undefined), 69%. For `COc1ccc(C2C=C(c3ccc(Cl)c(Cl)c3)Nc3ncnn32)cc1` (centres undefined), the survival is 26%.

Turning to `COc1ccccc1N1CCN(c2ncnc3c2c(-c2ccccc2)cn3-c2cccc(Cl)c2)CC1`, the survival is 74%. For the molecule `CCOC(=O)c1ccc(NC(=O)c2noc3c2CCCC3)cc1`, the survival was -2% (active).

Consider `COc1ccccc1N1CCN(c2nc3ccc(C)cc3n3nnnc23)CC1`, for which the survival was 133%. Take `Cc1ccccc1NC(=O)Cn1nc(-c2ccccc2)nc(Cc2ccccc2)c1=O`: the survival is 70%. Turning to `CC(C)NC(=O)CCSc1nc(-c2ccc3c(c2)OCO3)cc(C(F)(F)F)n1`, the survival is 77%.

As to `CCOc1ccccc1NC(=O)N1c2ccccc2Sc2ccccc21`, the survival was 61%.

Regarding `CCOC(=O)c1ccc(-n2c(C)nc3c(cnn3-c3ccc(Cl)cc3)c2=O)cc1`, the survival is 71%. With `Cc1ccccc1OCCn1c(CCNC(=O)C2CCCCC2)nc2ccccc21`, the survival is 90%. Regarding `CCOC(=O)c1cc(C)n(CC2CCC(C(=O)Nc3cccc(C(C)=O)c3)CC2)c1C` (centres undefined), the survival is 79%.

As to `CCc1ccccc1NC(=O)CN1C(=O)C2CCCN2c2ccc(S(=O)(=O)N(CC)CC)cc21` (centres undefined), the survival is 81%. Regarding `CN(C)c1oc(/C=C/c2ccc(F)cc2)nc1C#N`, the survival was 87%. Turning to `O=C1C2c3ccccc3CCN2C(=O)CN1CCc1ccccc1` (centres undefined), the survival is 121%.

In the case of `CCCCN(CC)C(=O)c1cc2c(=O)n3cccc(C)c3nc2s1`, the survival is 77%. Turning to `Cc1ccc(-c2nc(N3CCCC(C)C3)c3ccccc3n2)cc1` (centres undefined), the survival was -2% (active). On to `CCOC(=O)c1ccccc1NC(=O)Cc1c(C(=O)O)c(C)cn1C`, for which the survival is -1% (active). The value for `CCN1CCN(c2c(S(=O)(=O)c3ccc(OC)cc3)cnc3cc(OC)c(OC)cc23)CC1` was 77%; that for `COc1cc(NC(=O)N2c3ccccc3Sc3ccccc32)cc(OC)c1` was 65%; that for `COc1ccc(Cn2c(CNS(=O)(=O)c3ccc(C)c(C)c3)nc3cccnc32)cc1` was -1% (active). `COc1ccc(OC)c(CNc2nc3ccc(C)cc3n3nnnc23)c1`: the survival is 85%.

With `CCc1ccc(OC(C)C(=O)Nc2c(C(=O)c3ccccc3)oc3ccccc23)cc1` (centres undefined), the survival is 13% (active).

For `Cc1ccc(OCCn2c(COc3ccc(Cl)cc3)nc3ccccc32)cc1`, the survival was 74%.

For the molecule `Cc1ccc(-c2nc3ccccc3o2)cc1NC(=O)c1cccc2c(Cl)cccc12`, the survival is 62%. The value for `CCN(CC)S(=O)(=O)N1CCN(S(=O)(=O)N2CCOCC2)CC1` was 118%.

Consider `O=C(c1nc(-c2ccc(Cl)cc2)n2c1CCCCC2)N1CCN(c2ccccc2F)CC1`, for which the survival was 68%. For the molecule `O=C(CCSCc1ccc(Cl)cc1)NCCc1ccccc1`, the survival is -6% (active). Consider `Cc1ccc(NS(=O)(=O)c2cn(C)c(C)n2)c(Br)c1`, for which the survival is 88%.

As for `Cc1nn(C(=O)c2cccc([N+](=O)[O-])c2C)c(C)c1S(=O)(=O)N1CCOCC1`, the survival was 64%. Turning to `COc1ccc2c(c1)c1c(c(=O)n(Cc3ccccc3)c(=O)n1CC(=O)NCc1ccc(C)cc1)n2C`, the survival is 82%.

With `CCOc1cccc2sc(NC(=O)CS(=O)(=O)c3ccc(C)cc3)nc12`, the survival was 72%. For `Cc1cccc(-c2nc(CSCC(=O)NCCc3ccc(Cl)cc3)c(C)o2)c1`, the survival was -3% (active). For `COc1ccccc1C(=O)Nc1ccccc1OCc1cc(=O)n2c(C)csc2n1`, the survival is 81%. Regarding `O=C(NC1CCCC1)C(c1ccccc1)N(C(=O)c1ccco1)C1CCCC1` (centres undefined), the survival is 88%. Take `Oc1ccccc1-c1nc(/C=C/c2ccccc2)nn1-c1ccccc1`: the survival is 2% (active). Consider `COc1ccc(C(CC(=O)Nc2cc(OC)c(OC)c(OC)c2)N2Cc3ccccc3C2=O)cc1` (centres undefined), for which the survival was 65%. The result for `Cc1cccc(N2CCN(C(=O)c3cccn4c(=O)c5cc(Cl)ccc5nc34)CC2C)c1` (centres undefined) reads 65%.

Take `Cc1cc(C)cc(OCC(=O)Nc2c(C(=O)c3ccccc3)oc3ccccc23)c1`: the survival was 78%. As for `Cc1ccc(-n2c(-c3ccc(Br)cc3)nc3c(cnn3-c3ccccc3)c2=O)cc1`, the survival is 66%. The value for `Cc1cccc(C(=O)Nc2nnc(S(=O)(=O)N3c4ccccc4CC3C)s2)c1` (centres undefined) was 21%.

For the molecule `CCOc1ccccc1N(C)C(=O)c1cc2c(s1)-c1ccccc1OC2`, the survival was 13% (active). The value for `COc1ccc(CNC(=O)c2cccn2-c2nnc(N3CCCC3)s2)c(OC)c1` was 81%; that for `O=C(CN1C(=O)CCn2nc(-c3ccccc3)cc21)NCc1ccc(Cl)cc1` was -3% (active). The result for `CCOCCCn1c(SCC(=O)NCc2ccccc2)nc2c(sc3ccccc32)c1=O` reads -6% (active); that for `CCOC(=O)c1cnc2ccc(OC(F)(F)F)cc2c1Nc1ccccc1C(=O)O`, 52%. Consider `CCCCn1c(SCC(=O)NCCCOC)nc2c(sc3ccccc32)c1=O`, for which the survival was 133%. As for `O=C(Nc1ccc(Br)cc1)c1ccc(F)c(S(=O)(=O)NC2CCCCCC2)c1`, the survival was 56%. Consider `CCCSc1nnc2c(n1)OC(c1ccc(Br)s1)Nc1ccccc1-2` (centres undefined), for which the survival was 88%.

Take `CSc1ccc(CNC(=O)Cn2nc(N3CCN(c4ccccc4)CC3)ccc2=O)cc1`: the survival was 64%. The value for `CCN(CCCNC(=O)Cn1ncc2c([nH]c3ccc(C)cc32)c1=O)Cc1ccccc1` was 55%; that for `O=C(Nc1ccc2oc(=O)ccc2c1)c1cccc(F)c1` was 106%. Consider `COc1ccc(C)cc1Nc1c2c(nc3nc(-c4cccs4)nn13)CCCC2`, for which the survival is 63%. Consider `CCNC(=O)c1cc2n(n1)CCCN(Cc1ccc(C)cc1)C2=O`, for which the survival was 22%.

As for `CCOC(=O)C1CCCN(c2ncnc3c2nnn3C)C1` (centres undefined), the survival was 121%. For the molecule `O=c1c2ccccc2n(Cc2ccccc2Cl)c(=O)n1CCc1ccccc1`, the survival was 15% (active).

For the molecule `Cc1ccc(-n2c(C)cc(CO)c2C)cc1`, the survival is 100%. The value for `COc1ccc(CCC(=O)NCc2ccc3c(c2)CCN3C(=O)c2ccc(Cl)cc2)cc1` was 80%; that for `CCc1cccc(NC(=O)c2nc(-c3ccncc3)no2)c1` was 101%; that for `COc1ccc(OC)c(CNC(=O)c2ccc3c(c2)c(C)c(C)n3Cc2ccc(Cl)cc2)c1` was 82%. The value for `Fc1ccc(-n2ncc3c(N4CCCCCC4)ncnc32)cc1` was 82%; that for `CCOC(=O)c1cnc2c(C)cc(C)cc2c1NCCc1ccc(OC)c(OC)c1` was 75%. As for `CCCCN(C)CCNC(=O)Cn1ncc2c([nH]c3ccccc32)c1=O`, the survival is 0% (active). Consider `CCN(CC)C(=O)c1sc2c(c1C)c(=O)n(-c1ccc(Cl)c(Cl)c1)c(=O)n2Cc1cc(=O)n2ccccc2n1`, for which the survival is 118%. Take `O=C1C2=C(Nc3ccccc3SC2c2ccc(C(F)(F)F)cc2)c2ccccc21` (centres undefined): the survival is 36%. The value for `CC1=NN(C(C#N)c2ccccc2)C(C)(C)C1` (centres undefined) was 113%; that for `Cc1ccc(CNS(=O)(=O)c2ccc3c(c2)CC(C)N3C(=O)C2CCC2)cc1` (centres undefined) was 97%; that for `CCOC(=O)c1cnc2c(C)cc(C)cc2c1Nc1ccccc1OCC` was -1% (active). Take `Cc1cc(Cl)ccc1NC(=O)Cn1nc(C)c2c(C)n(-c3ccccc3)nc2c1=O`: the survival was 45%. Take `CCc1nccn1S(=O)(=O)c1cc(Br)ccc1Br`: the survival was 69%.
